Results from PubChem BioAssay AID1159580 (chemical genetic matrix, 2015).
Screen size: about 5,500 compounds; about 2,000 (36%) were called active. Inconclusive results (about 18%) are left out. No stated cut-off is given here; in the data, active means normalized growth mostly below about 0.91 (no sharp cut-off); inconclusive means no clear call, values can overlap the other calls; inactive means mostly above about 0.92. This is one part of the list.

Test: chemical genetic growth profiling, strain panel (AID 1159580);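 further: tested at 20 µM; growth read once vehicle control cultures reached saturation at 30 °C; 1 = growth at the plate median or of vehicle wells; lower values mean less growth of the strain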
Settings: growth OD

Measured: normalized growth

CC(=O)Nc1c(I)cc(I)c(C(=O)O)c1I
inactive: S. cerevisiae deletion strains, locus YJR075W, strain HOC1, active compounds read low 1 | S. cerevisiae deletion strains, locus YKL009W, strain mrt4, active compounds read low 0.978 | S. cerevisiae deletion strains, locus YKL068W, active compounds read low 0.986 | S. cerevisiae deletion strains, locus YKL085W, strain MDH1 (second series), active compounds read low 1.01 | S. cerevisiae deletion strains, locus YKL085W, strain MDH1, active compounds read low 1.01 | S. cerevisiae deletion strains, locus YKL160W, strain elf1, active compounds read low 0.985 | S. cerevisiae deletion strains, locus YKL190W, strain CNB1, active compounds read low 1.02 | S. cerevisiae deletion strains, locus YKR001C, strain vps1, active compounds read low 0.986 | S. cerevisiae deletion strains, locus YKR026C, strain gcn3, active compounds read low 0.975 | S. cerevisiae deletion strains, locus YKR091W, strain srl3, active compounds read low 0.981 | S. cerevisiae deletion strains, locus YLL001W, strain dnm1, active compounds read low 0.953 | S. cerevisiae deletion strains, locus YLL026W, active compounds read low 0.985 | S. cerevisiae deletion strains, locus YLL041C, strain sdh2, active compounds read low 0.972 | S. cerevisiae deletion strains, locus YLR027C, strain aat2, active compounds read low 0.981 | S. cerevisiae deletion strains, locus YLR039C, strain RIC1, active compounds read low 1.01 | S. cerevisiae deletion strains, locus YLR058C, strain SHM2, active compounds read low 0.994 | S. cerevisiae deletion strains, locus YLR102C, strain apc9, active compounds read low 0.991 | S. cerevisiae deletion strains, locus YLR113W, strain HOG1, active compounds read low 1 | S. cerevisiae deletion strains, locus YLR221C, strain rsa3, active compounds read low 1.01 | S. cerevisiae deletion strains, locus YLR258W, strain gsy2, active compounds read low 0.976 | S. cerevisiae deletion strains, locus YLR262C, strain YPT6 (second series), active compounds read low 0.971 | S. cerevisiae deletion strains, locus YLR262C, strain YPT6, active compounds read low 0.954 | S. cerevisiae deletion strains, locus YLR268W, strain sec22, active compounds read low 0.996 | S. cerevisiae deletion strains, locus YLR320W, strain mms22, active compounds read low 0.99 | S. cerevisiae deletion strains, locus YLR330W, strain CHS5, active compounds read low 0.998 | S. cerevisiae deletion strains, locus YLR342W, strain FKS1 (second series), active compounds read low 1.04 | S. cerevisiae deletion strains, locus YLR342W, strain FKS1, active compounds read low 0.978 | S. cerevisiae deletion strains, locus YLR357W, strain rsc2, active compounds read low 1 | S. cerevisiae deletion strains, locus YLR370C, strain arc18, active compounds read low 0.989 | S. cerevisiae deletion strains, locus YLR371W, strain rom2, active compounds read low 0.993 | S. cerevisiae deletion strains, locus YLR384C, strain iki3, active compounds read low 0.98 | S. cerevisiae deletion strains, locus YLR418C, strain cdc73, active compounds read low 0.99 | S. cerevisiae deletion strains, locus YML016C, strain PPZ1, active compounds read low 0.993 | S. cerevisiae deletion strains, locus YML032C, strain rad52, active compounds read low 0.987 | S. cerevisiae deletion strains, locus YML120C, strain ndi1, active compounds read low 0.981 | S. cerevisiae deletion strains, locus YML124C, strain tub3, active compounds read low 0.988 | S. cerevisiae deletion strains, locus YMR058W, strain fet3, active compounds read low 0.989 | S. cerevisiae deletion strains, locus YMR078C, strain ctf18, active compounds read low 0.988 | S. cerevisiae deletion strains, locus YMR125W, strain sto1, active compounds read low 0.96 | S. cerevisiae deletion strains, locus YMR129W, active compounds read low 0.96 | S. cerevisiae deletion strains, locus YMR205C, strain PFK2, active compounds read low 0.977 | S. cerevisiae deletion strains, locus YMR223W, strain ubp8, active compounds read low 0.972 | S. cerevisiae deletion strains, locus YMR231W, strain pep5, active compounds read low 0.982 | S. cerevisiae deletion strains, locus YMR263W, strain SAP30, active compounds read low 1.01 | S. cerevisiae deletion strains, locus YMR307W, strain GAS1, active compounds read low 1.07 | S. cerevisiae deletion strains, locus YNL067W, strain RPL9B, active compounds read low 1 | S. cerevisiae deletion strains, locus YNL071W, strain lat1, active compounds read low 0.987 | S. cerevisiae deletion strains, locus YNL128W, strain TEP1, active compounds read low 1.01 | S. cerevisiae deletion strains, locus YNL153C, strain GIM3, active compounds read low 0.993 | S. cerevisiae deletion strains, locus YNL183C, strain NPR1, active compounds read low 0.968 | S. cerevisiae deletion strains, locus YNL209W, strain ssb2, active compounds read low 0.99 | S. cerevisiae deletion strains, locus YNL233W, strain BNI4, active compounds read low 0.998 | S. cerevisiae deletion strains, locus YNL248C, strain rpa49, active compounds read low 0.992 | S. cerevisiae deletion strains, locus YNL250W, strain rad50, active compounds read low 0.986 | S. cerevisiae deletion strains, locus YNL271C, strain bni1, active compounds read low 0.989 | S. cerevisiae deletion strains, locus YNL298W, strain CLA4, active compounds read low 0.986 | S. cerevisiae deletion strains, locus YNL307C, strain MCK1, active compounds read low 0.987 | S. cerevisiae deletion strains, locus YNL322C, strain KRE1 (second series), active compounds read low 0.971 | S. cerevisiae deletion strains, locus YNL322C, strain KRE1, active compounds read low 1 | S. cerevisiae deletion strains, locus YNR049C, strain mso1, active compounds read low 0.993 | S. cerevisiae deletion strains, locus YNR052C, strain pop2, active compounds read low 0.999 | S. cerevisiae deletion strains, locus YOL006C, strain TOP1, active compounds read low 1.02 | S. cerevisiae deletion strains, locus YOL012C, strain htz1 0.771 | S. cerevisiae deletion strains, locus YOL147C, strain pex11, active compounds read low 0.992 | S. cerevisiae deletion strains, locus YOR001W, strain rrp6, active compounds read low 0.976 | S. cerevisiae deletion strains, locus YOR061W, strain CKA2, active compounds read low 1 | S. cerevisiae deletion strains, locus YOR069W, strain VPS5, active compounds read low 0.988 | S. cerevisiae deletion strains, locus YOR070C, strain gyp1, active compounds read low 0.988 | S. cerevisiae deletion strains, locus YOR080W, strain dia2, active compounds read low 0.975 | S. cerevisiae deletion strains, locus YOR083W, strain WHI5, active compounds read low 0.984 | S. cerevisiae deletion strains, locus YOR106W, strain vam3, active compounds read low 0.964 | S. cerevisiae deletion strains, locus YOR136W, strain idh2, active compounds read low 0.987 | S. cerevisiae deletion strains, locus YOR144C, strain elg1, active compounds read low 0.995 | S. cerevisiae deletion strains, locus YOR184W, strain ser1, active compounds read low 0.969 | S. cerevisiae deletion strains, locus YOR231W, strain MKK1, active compounds read low 1.02 | S. cerevisiae deletion strains, locus YOR265W, strain rbl2, active compounds read low 0.98 | S. cerevisiae deletion strains, locus YOR270C, strain vph1, active compounds read low 0.951 | S. cerevisiae deletion strains, locus YOR290C, strain snf2, active compounds read low 1 | S. cerevisiae deletion strains, locus YOR316C, strain cot1, active compounds read low 0.991 | S. cerevisiae deletion strains, locus YPL051W, strain arl3, active compounds read low 0.981 | S. cerevisiae deletion strains, locus YPL055C, strain LGE1, active compounds read low 1.05 | S. cerevisiae deletion strains, locus YPL078C, strain atp4, active compounds read low 0.961 | S. cerevisiae deletion strains, locus YPL106C, strain sse1, active compounds read low 0.981 | S. cerevisiae deletion strains, locus YPL240C, strain hsp82, active compounds read low 0.972 | S. cerevisiae deletion strains, locus YPL241C, strain CIN2, active compounds read low 1.01 | S. cerevisiae deletion strains, locus YPL256C, strain CLN2, active compounds read low 1.02 | S. cerevisiae deletion strains, locus YPR119W, strain clb2, active compounds read low 0.986 | S. cerevisiae deletion strains, locus YPR141C, strain kar3, active compounds read low 0.981 | S. cerevisiae deletion strains, locus YPR163C, strain tif3, active compounds read low 0.997 | S. cerevisiae deletion strains, locus YPR167C, strain met16, active compounds read low 0.983 | S. cerevisiae deletion strains, strain wtn01, active compounds read low 0.986 | S. cerevisiae strains, strain wild type, active compounds read low 1.05
